# Reference: PubChem BioAssay (NCATS)
# Values joined by “and” are separate entries in the source; they are usually repeats but may differ in a detail not shown here. Equal entries are not always repeated. Inconclusive results are not listed. Where a call stands in place of a potency, no number is given. Active and inactive are the calls of the source. Unless noted, calls come from the whole dose curve; as a rule, active = well fitted curve in the direction sought with a large enough effect; inconclusive = small, poorly fitted or top-dose-only effect, or another doubt; inactive = no such curve, though single readings can be large; an effect the other way counts as inactive or inconclusive.
# Columns and labels:
# [1] = target: Mitogen-activated protein kinase 10 (Mus musculus) (UniProt Q61831); test: JNK3 AlphaScreen Assay (AID 530; active = well fitted curve in either direction with a large enough effect, not every such curve was filed as active;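 note: kinase came from lysate of stimulated human HepG2 cells; signal reports phosphorylation of biotinylated GST-cJun 1-79 at Ser73 with 10 µM ATP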)
# Outline: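 qHTS titrations with 15 min compound pre-incubation before adding ATP (10 uM final). Read-out: AlphaScreen of Ser73-phosphorylated biotin-GST-cJun using HepG2 lysate JNK3 activated by IL-1β and TNFα.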
# [2] = Cellular Toxicity (caspase-3) Jurkat (AID 655); settings: Jurkat caspase-3 activation, luminescence; caspase-3 activation: at 92.2 µM (top of the series), DMSO = 0%, tamoxifen = 100%;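 note: cells exposed to compound for 16 h at 37 °C before reading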
# Outline: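 qHTS in human Jurkat T-cell leukemia line: 16 hr compound treatment at 37 °C, caspase-3/7 activity measured by Caspase-Glo luminescence. AC50 derived from Hill equation.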
# [3] = Cellular Toxicity (caspase-3) Renal Proximal Tubule (AID 667);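 note: cells exposed to compound for 16 hours at 37 °C before detection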
# Outline: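 Caspase-Glo 3/7 read-out, rat primary kidney proximal tubule cells. Compound exposure 16 h, 37 °C; detection after 1 h at RT. Activity scaled to DMSO and 10 uM staurosporine.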
# [4] = target: Cytochrome P450 3A4 (Homo sapiens) (UniProt P08684); test: qHTS Assay for Inhibitors and Substrates of Cytochrome P450 3A4 (AID 884); note: nearly all actives have a fitted effect of over 50% in size
# Outline: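 Luminescent readout of luciferin produced by CYP3A4 (20 nM) dealkylation of Luciferin-PPXE, 25 uM (its KM). NADPH-driven reaction ran 60 min at RT after 10 min compound preincubation; data scaled to 57 uM ketoconazole as 100% inhibition.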
# [5] = MultiTox-Fluor Cytotoxicity Assay - LYMP1-001 - Live Cells (AID 947)
# [6] = Cell Viability - LYMP1-003 - Assay at 40 hr (AID 964); note: nearly all actives have a fitted effect of over 60% in size
# Outline: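 Luminescent ATP signal (CellTiter-Glo) served as the viability read-out after 40 hr compound treatment of human lymphoblastoid LYMP1-003 cells at 37 C. Decreases in ATP were fitted with the Hill equation to give AC50.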
# [7] = Cell Viability - LYMP2-004 (AID 966);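 note: cells exposed to compound for 24 h; nearly all actives have a fitted effect of over 65% in size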
# Outline: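 qHTS cytotoxicity: human lymphoblastoid line, 24 hr compound treatment, 37 C, complete medium. Viability read as cellular ATP via luciferase luminescence; tetraoctylammonium bromide served as positive control.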
# [8] = Cell Viability - LYMP2-017 (AID 972);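 note: cells exposed to compound for 24 hours at 37 °C; nearly all actives have a fitted effect of over 55% in size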
# Outline: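 Cytotoxicity is scored as a concentration-dependent drop in cellular ATP in a human lymphoblastoid line after 24 hr treatment at 37 C. Values are AC50s from Hill-equation modelling.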
# [9] = Cell Viability - LYMP2-019 (AID 973);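 note: cells exposed to compound for 24 h at 37 °C; nearly all actives have a fitted effect of over 55% in size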
# Outline: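 Cytotoxicity is scored as a concentration-dependent drop in cellular ATP after cells (2500/well) receive compound for 24 hr at 37 C. Tetraoctylammonium bromide serves as positive control.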
# [10] = Cell Viability - LYMP2-007 (AID 979);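 note: cells exposed to compound for 24 h before reading; nearly all actives have a fitted effect of over 60% in size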
# Outline: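 Cells are seeded at 2500 per well and rested 5 hr. Compounds are then added over a concentration series for 24 hr at 37 C. CellTiter-Glo is added for 30 min at room temperature before luminescence reading.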
# [11] = Cell Viability - LYMP2-008 (AID 980);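 note: cells exposed to compound for 24 h at 37 °C; nearly all actives have a fitted effect of over 60% in size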
# Outline: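 Cells seeded at 2500/well and rested 5 hr at 37 C; compounds added over a concentration range and incubated 24 hr at 37 C; CellTiter-Glo added, 30 min at room temperature; luminescence read and AC50 fitted with Hill model.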
# [12] = Cell Viability - LYMP2-012 (AID 982);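 note: cellular ATP by luciferase luminescence where a drop means cytotoxicity; cells exposed to compound for one day before reading; nearly all actives have a fitted effect of over 55% in size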
# [13] = Cell Viability - LYMP2-014 (AID 983);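 note: cells exposed to compound for 24 h at 37 °C; nearly all actives have a fitted effect of over 50% in size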
# Outline: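 Cells are plated at 2500/well and left 5 hr at 37 C. Compounds are added across a concentration range and incubated 24 hr at 37 C in complete medium. CellTiter-Glo is added, and luminescence is read after 30 min at room temperature.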
# [14] = Cell Viability - LYMP2-018 (AID 985);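 note: compound exposure lasted 24 hr at 37 °C; nearly all actives have a fitted effect of over 50% in size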
# Outline: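 Seed 2500 lymphoblastoid cells per well, incubate 5 hr at 37 C, add compound and incubate 24 hr at 37 C, add CellTiter-Glo, wait 30 min at room temperature, then read luminescence.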
# [15] = Cell Viability - LYMP1-002 - Assay at 40 hr (AID 994); note: nearly all actives have a fitted effect of over 60% in size
# Outline: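 Cells are plated at 2500 per well and rested 5 hr at 37 C. Compounds are added and incubated 40 hr at 37 C. CellTiter-Glo reagent is added for 30 min at room temperature before luminescence is read.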
# [16] = qHTS assay for small molecule antagonists of retinoid X receptor alpha signaling (AID 588546); settings: HEK293T RXRa-UAS-bla, beta-lactamase ratio, antagonist mode; measured here: W530 green channel, cytotoxicity proxy;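 note: cells stimulated with 9-cis-retinoic acid as agonist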
# Outline: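 Beta-lactamase reporter inhibition, read as CCF4 fluorescence ratio (ex 405, em 460/530 nm) after 2 h at RT. HEK293T UAS-bla cells, 2500/well, were stimulated with 9-cis-RA at 500 or 100 nM final alongside test compound for 18 h at 37 C.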
# [17] = target: Voltage-gated inwardly rectifying potassium channel KCNH2 (Homo sapiens) (UniProt Q12809); test: qHTS Assay for Small Molecule Inhibitors of the Human hERG Channel Activity (AID 588834);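 note: top concentration of the series differs between compounds; lower thallium flux fluorescence means stronger hERG block; nearly all actives have a fitted effect of over 50% in size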
# Outline: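 Homogeneous FluxOR thallium flux assay using hERG-expressing U2OS cells (BacMam). Compound treatment about 10 minutes preceded stimulation; reduced fluorescence taken as channel block.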
# [18] = target: Tumor necrosis factor (Homo sapiens) (UniProt P01375); test: qHTS assay to identify small molecules that stimulate Tumor Necrosis Factor-alpha (TNF-alpha) secretion (AID 651757; active = well fitted curve in the direction sought with a large enough effect in the signal ratio; the % refers to the signal ratio)
# Outline: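 Human monocytic THP-1 cells are plated, treated with compound and held at 37 C for 17 hrs. Labeled anti-TNF-alpha antibody mixture is then added; after 3 hr at room temperature, TR-FRET signal reports secreted TNF-alpha.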
# [19] = qHTS assay for cell viability of the p53RE-bla HCT-116 cell line (AID 743292); note: nearly all actives have a fitted effect of over 55% in size
# Outline: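 Viability of compound-treated p53RE-bla HCT-116 cells is taken from ATP-dependent luciferase luminescence. Treatment lasts 16 h at 37 C after a 5 h settling period; detection follows 30 min at room temperature.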
# [20] = Cellular Toxicity (caspase-3) N2a (AID 665);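 note: compound exposure lasted 16 h at 37 °C before readout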
# Outline: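 Caspase-3/7 activation, measured as increased luminescence from aminoluciferin release, is quantified in mouse N2a cells exposed to compounds for 16 h. Values are normalized to DMSO and 10 uM staurosporine, with AC50 derived by Hill modelling.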
# Voltage-gated inwardly rectifying potassium channel KCNH2 (Homo sapiens), sequence (Q12809 whole entry, looked up): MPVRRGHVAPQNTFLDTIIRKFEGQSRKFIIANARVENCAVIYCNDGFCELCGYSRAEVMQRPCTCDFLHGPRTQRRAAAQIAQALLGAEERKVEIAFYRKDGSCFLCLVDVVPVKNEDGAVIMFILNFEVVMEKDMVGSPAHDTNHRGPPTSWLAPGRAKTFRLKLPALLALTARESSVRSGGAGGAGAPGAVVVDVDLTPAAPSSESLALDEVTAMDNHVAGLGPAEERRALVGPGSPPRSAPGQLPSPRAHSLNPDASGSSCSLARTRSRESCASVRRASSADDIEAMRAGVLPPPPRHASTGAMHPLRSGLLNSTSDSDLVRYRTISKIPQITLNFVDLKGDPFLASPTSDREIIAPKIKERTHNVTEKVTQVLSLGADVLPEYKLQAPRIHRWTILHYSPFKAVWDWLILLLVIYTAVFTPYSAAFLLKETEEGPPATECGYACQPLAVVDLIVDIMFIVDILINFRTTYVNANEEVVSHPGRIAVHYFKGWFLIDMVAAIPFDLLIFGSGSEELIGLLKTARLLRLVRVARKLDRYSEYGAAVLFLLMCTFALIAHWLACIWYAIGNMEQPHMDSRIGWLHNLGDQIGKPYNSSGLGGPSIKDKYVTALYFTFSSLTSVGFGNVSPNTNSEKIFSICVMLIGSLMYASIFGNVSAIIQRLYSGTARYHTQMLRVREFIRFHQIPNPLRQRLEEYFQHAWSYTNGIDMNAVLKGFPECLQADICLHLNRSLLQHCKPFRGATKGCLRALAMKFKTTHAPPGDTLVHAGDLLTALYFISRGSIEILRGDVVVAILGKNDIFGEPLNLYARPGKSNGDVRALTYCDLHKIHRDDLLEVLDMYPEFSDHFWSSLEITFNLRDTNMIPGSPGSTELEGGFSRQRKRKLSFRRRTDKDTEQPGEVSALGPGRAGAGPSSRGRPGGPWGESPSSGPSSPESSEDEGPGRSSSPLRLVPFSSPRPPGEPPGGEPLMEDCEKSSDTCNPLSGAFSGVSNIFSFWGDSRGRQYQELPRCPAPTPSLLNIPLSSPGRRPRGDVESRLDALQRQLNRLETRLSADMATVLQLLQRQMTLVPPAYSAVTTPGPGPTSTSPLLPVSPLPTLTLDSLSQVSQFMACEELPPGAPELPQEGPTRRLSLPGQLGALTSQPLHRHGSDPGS
# Tumor necrosis factor (Homo sapiens), sequence (P01375 whole entry, looked up): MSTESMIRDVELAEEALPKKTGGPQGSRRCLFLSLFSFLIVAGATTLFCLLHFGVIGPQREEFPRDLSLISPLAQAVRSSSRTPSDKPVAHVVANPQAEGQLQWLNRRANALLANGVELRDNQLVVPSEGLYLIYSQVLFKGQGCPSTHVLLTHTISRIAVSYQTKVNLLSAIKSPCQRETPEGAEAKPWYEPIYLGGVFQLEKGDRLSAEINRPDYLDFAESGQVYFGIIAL
# Cytochrome P450 3A4 (Homo sapiens), sequence (P08684 whole entry, looked up): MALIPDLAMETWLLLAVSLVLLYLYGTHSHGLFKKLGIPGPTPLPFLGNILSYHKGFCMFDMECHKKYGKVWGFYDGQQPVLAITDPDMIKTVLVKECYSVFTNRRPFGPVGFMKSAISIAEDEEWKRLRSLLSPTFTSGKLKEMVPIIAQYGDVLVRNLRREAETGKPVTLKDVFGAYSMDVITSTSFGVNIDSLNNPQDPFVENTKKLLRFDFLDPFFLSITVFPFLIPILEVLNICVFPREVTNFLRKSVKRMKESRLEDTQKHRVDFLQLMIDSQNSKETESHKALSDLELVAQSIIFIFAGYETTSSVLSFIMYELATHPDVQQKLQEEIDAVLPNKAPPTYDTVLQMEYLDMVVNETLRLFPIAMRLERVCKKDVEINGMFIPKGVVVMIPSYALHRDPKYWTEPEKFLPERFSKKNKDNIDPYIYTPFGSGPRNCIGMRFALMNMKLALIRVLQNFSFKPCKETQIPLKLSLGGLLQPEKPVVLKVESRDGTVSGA
SMILES,Potency [1],caspase-3 activation [2],outcome [3],Potency [4],outcome [5],Potency [6],Potency [7],Potency [8],Potency [9],Potency [10],Potency [11],Potency [12],Potency [13],Potency [14],Potency [15],max response [16],Potency [17],outcome [18],Potency [19],outcome [20]
C=CCO,inactive,2.82% (inactive),inactive,inactive,inactive,inactive,inactive,inactive,inactive,inactive,inactive,inactive,inactive,inactive,inactive,1.87%,inactive,inactive,inactive,
CCBr,inactive,-0.439% (inactive),inactive,inactive,,inactive,inactive,inactive,inactive,inactive,inactive,inactive,inactive,inactive,inactive,-5.59%,inactive,inactive,inactive,inactive
O=P(OCCCl)(OCCCl)OCCCl,inactive,-1.25% (inactive),,inactive,inactive,inactive,inactive,inactive,inactive,inactive,inactive,inactive,inactive,inactive,inactive,-9.97%,inactive,inactive,,inactive
Nc1cc(Cl)cc(C(=O)O)c1Cl,inactive,-0.545% (inactive),inactive,,inactive,inactive,inactive,inactive,inactive,inactive,inactive,inactive,inactive,inactive,inactive,0.823% and -3.03%,inactive,inactive,inactive,inactive
Cl/C=C/CCl,inactive,1.51% (inactive),inactive,inactive,inactive,inactive,inactive,inactive,inactive,inactive,inactive,inactive,inactive,inactive,inactive,3.06%,inactive,inactive,inactive,inactive
O=[N+]([O-])c1cccc(O)c1,inactive,1.08% (inactive),inactive,inactive,inactive,inactive,inactive,inactive,inactive,inactive,inactive,inactive,inactive,inactive,inactive,-2.66%,inactive,inactive,inactive,inactive
O=C(O)CCl,inactive,-0.292% (inactive),inactive,inactive,inactive,inactive,inactive,inactive,inactive,inactive,inactive,inactive,inactive,inactive,inactive,1.14%,inactive,inactive,inactive,inactive
Nc1ncc([N+](=O)[O-])s1,inactive,-1.21% (inactive),inactive,inactive,inactive,inactive,,inactive,inactive,inactive,inactive,inactive,inactive,inactive,inactive,-7.58%,inactive,inactive,inactive,inactive
c1ccc2c(c1)CCNC2,inactive,0.933% (inactive),inactive,inactive,inactive,inactive,inactive,inactive,inactive,inactive,inactive,inactive,inactive,inactive,inactive,-4.26%,inactive,inactive,inactive,inactive
[O-][Cl+2]([O-])O,inactive,-0.446% (inactive),,inactive,inactive,inactive,inactive,inactive,inactive,inactive,inactive,inactive,inactive,inactive,inactive,-3.35%,inactive,inactive,inactive,inactive
Nc1ccc([N+](=O)[O-])cc1[N+](=O)[O-],inactive,1.67% (inactive),inactive,inactive,inactive,inactive,inactive,inactive,inactive,inactive,inactive,inactive,inactive,inactive,inactive,,inactive,inactive,inactive,inactive
N#CC(O)c1ccccc1 (stereo unspecified),inactive,2.09% (inactive),inactive,inactive,inactive,inactive,inactive,inactive,inactive,inactive,inactive,inactive,inactive,inactive,inactive,-9.69%,inactive,inactive,inactive,inactive
O=[N+]([O-])c1ccccc1O,inactive,1.37% (inactive),inactive,inactive,inactive,inactive,inactive,inactive,inactive,inactive,inactive,inactive,inactive,inactive,inactive,-5.99%,inactive,inactive,inactive,inactive
O=S(=O)(O)F,inactive,1.63% (inactive),,inactive,inactive,inactive,inactive,inactive,inactive,inactive,inactive,inactive,inactive,inactive,inactive,-2.92%,inactive,inactive,inactive,inactive
COC(=O)Nc1nc2ccccc2[nH]1,inactive,10.9% (inactive),inactive,,inactive,,,inactive,inactive,inactive,,inactive,inactive,inactive,,1.76%,inactive,inactive,inactive,inactive
